Results published in the OligoGym collection.

molecular target: FER1L6; assay: pooled miR-30 sensor sort-seq; sequence = guide strand; conditions: shRNA
Note: reference of the scale not given here.

Sequence | sensor-assay potency score (higher = more potent)
TAAAATGACATCTTCAGTGTTC | 0.481
TAACTTTTTCTTCTGCTGCTGA | 0.239
TTGCTTGCACAGACCAACCAGC | -0.415
TTTGTCTCCATCCTGTTCGTTG | -0.562
TTCTTCTATACTTTCTTCCAGG | -0.684
TAGCGAATCTGAAATATCGTGC | 0.395
TTGACTATCTTTCGCAGCCTTG | -0.891
TTCTTCTGCTGTAACTAGGTGG | -0.362
TTAGTCAACAGTTTTGATCTTC | 0.643
TAGAGTCTCACATAGAATCTGG | -0.448
TTTTCTGGTACAATCTCCGGGG | 0.181
TTTTTCTGGTACAATCTCCGGG | 0.00268

molecular target: FEZ1; assay: as above; conditions: shRNA

Sequence | sensor-assay potency score (higher = more potent)
TTTAAATACATGTCGGAGGTTA | 0.312
TTTATTTCAAAATTAGTCTTAA | -0.684
TGAACCATAGAAACACTGGGGC | 0.345
